{"source": "ChEMBL document CHEMBL3988442", "about": "“University of Dundee, Small-Polar-MMV Screening Library” (2021)", "data": [{"molecular_target": "Shiga toxin 2 (Escherichia coli O157:H7) (UniProt P09385+P09386)", "assay": "E. coli 0.157:H7 Shiga Toxin SOP - stx2 screening assay", "assay_type": "functional", "design": "scale not given: direction of the effect not stated beside the values", "details": "30 µM", "units": {"Percent Effect": "%"}, "values": [{"compound": "COC(=O)N1CCCN(C(=O)NCc2ccc(Cl)s2)CC1", "Percent Effect": -16.1}, {"compound": "CCc1nnsc1C(=O)N1CCCN(Cc2cnn(C)c2)CC1", "Percent Effect": 7.82}, {"compound": "CC(C)COC(C)C(=O)N1CCN(S(C)(=O)=O)CC1", "note": "(stereo not given)", "Percent Effect": -2.13}, {"compound": "Cc1ccc(NC2CCN(C(=O)c3n[nH]c4ccccc34)CC2)nn1", "Percent Effect": -18.6}, {"compound": "O=C(NCCC1=CCCCC1)NCc1nnc2n1CCC2", "Percent Effect": 24.3}, {"compound": "C1CC(CN2CCO[C@H]3[C@H](OCC4CC4)CC[C@@H]32)CCO1", "Percent Effect": -6.68}, {"compound": "Cc1ccccc1Cc1cnc(NC(=O)C2CNC(=O)N2)s1", "note": "(stereo not given)", "Percent Effect": 3.51}, {"compound": "CCOCC1CN(C(=O)c2cccn2C)Cc2cnn(CC3CC3)c21", "note": "(stereo not given)", "Percent Effect": -5.56}, {"compound": "Cc1noc(CCCC(=O)NC(C)c2ccccn2)n1", "note": "(stereo not given)", "Percent Effect": 16}, {"compound": "O=C(NCCNc1ccc(C(F)(F)F)cn1)c1ccc(Br)cc1F", "Percent Effect": 38.5}, {"compound": "Cc1ncc(CNCC2CCCN2c2cccnn2)s1", "note": "(stereo not given)", "Percent Effect": -14.7}, {"compound": "Cn1cc(N2CCCC(NCc3cccc4c3OCCCO4)C2)cn1", "note": "(stereo not given)", "Percent Effect": 22.1}, {"compound": "Cc1cnn(CC2CCCN2Cc2cc(=O)n3cccc(C)c3n2)c1", "note": "(stereo not given)", "Percent Effect": 8}, {"compound": "Cc1cnn(CC2CN(CC(=O)N(C)Cc3cccs3)CCO2)c1", "note": "(stereo not given)", "Percent Effect": -8.69}, {"compound": "O=C(c1ccn(-c2ccccc2Cl)n1)N1CCSCC1", "Percent Effect": 8.96}, {"compound": "Nc1nc2c(c(=O)[nH]1)CCN(C(=O)c1cccc3nccnc13)C2", "Percent Effect": -31.4}, {"compound": "O=C(Cc1cn2ccsc2n1)N1CCCC(n2cncn2)C1", "note": "(stereo not given)", "Percent Effect": -30}, {"compound": "CC(C)N(C)Cc1cn2c(n1)CN(C(=O)Cc1ccsc1)CC2", "Percent Effect": -5.19}, {"compound": "CN1CCN(C(=O)[C@H]2C[C@@H]3CCN(c4ncc(F)cn4)C[C@@H]3O2)CC1", "Percent Effect": -18.9}, {"compound": "O=C(CCCn1cncn1)NC1(c2ccccc2)CCC1", "Percent Effect": -17.7}]}]}
